Sampled rows, rich in hits. Any-hit rate of the full collection: about 5%.
AI-2 QS mod – Vibrio harveyi AI-2 quorum sensing modulation. activity change, % at 7.5 µM. hit rate 0.4% among 300,000. Vibrio harveyi JMH597 AI-2 luminescence/OD600 ratio, 9 h; active compounds read low; strain lacks LuxN and CqsS sensors; 0 = neutral-control median; in the data active = activity change below about -75%, passing the limit was not always enough; inconclusive = no clear call, values can overlap the other calls;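 also: luminescence divided by OD600 gain over 9 h not by final OD600 alone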
PREPL inh – human PREPL enzyme inhibition. Q4J6C6. recombinant PREPL, fluorescence polarization activity-based probe. inhibition, % at 5.96 µM. hit rate 0.68% among 320,000. AID 2751; in the data active = inhibition above about 43%;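 also: 0% = enzyme with DMSO and 100% = wells lacking enzyme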
CHT allo act – allosterically activates the human high affinity choline transporter | Q9GZV3 | CHT-expressing cells, membrane potential dye, choline EC20; active compounds read high; LV-AA mutant CHT in HEK293 cells | B-score at 10 µM | hit rate 0.49% among 310,000 | AID 488977;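 active = initial fluorescence not abnormally high and integrated response B-score, plate-corrected, over 3 SD above library mean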
Target sequence (Q9GZV3 whole entry, looked up): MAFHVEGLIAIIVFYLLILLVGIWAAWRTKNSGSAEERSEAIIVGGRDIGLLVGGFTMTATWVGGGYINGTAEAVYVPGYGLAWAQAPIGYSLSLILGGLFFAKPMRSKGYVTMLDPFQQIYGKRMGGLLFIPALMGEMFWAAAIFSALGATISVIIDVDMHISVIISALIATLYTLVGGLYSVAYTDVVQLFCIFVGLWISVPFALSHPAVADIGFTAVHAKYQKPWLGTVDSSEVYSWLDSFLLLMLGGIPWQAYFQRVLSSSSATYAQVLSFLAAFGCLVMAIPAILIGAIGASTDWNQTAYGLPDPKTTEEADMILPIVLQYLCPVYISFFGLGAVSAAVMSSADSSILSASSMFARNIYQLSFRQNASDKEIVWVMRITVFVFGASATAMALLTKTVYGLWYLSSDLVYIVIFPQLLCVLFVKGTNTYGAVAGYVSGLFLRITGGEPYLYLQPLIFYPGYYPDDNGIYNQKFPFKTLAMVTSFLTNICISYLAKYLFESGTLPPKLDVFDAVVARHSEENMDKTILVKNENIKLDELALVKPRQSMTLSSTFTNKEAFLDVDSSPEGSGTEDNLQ
CHT block – inhibits the human high affinity choline transporter; Q9GZV3; CHT-expressing cells, membrane potential dye, choline response; active compounds read low; B-score at 10 µM; hit rate 0.86% among 310,000; AID 488975;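 active = B-score over 3 SD under the library average, and starting fluorescence ratio not unusually high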;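 also: choline stimulus applied at its EC90 after an EC20 pre-addition; B-score computed on integrated fluorescence ratio after choline addition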
ALR inh – human ALR oxidase inhibition via reduced H2O2. hit rate 3.8% among 290,000. inhibition, % (test concentration not listed). purified ALR, DTT oxidation, H2O2 HRP-luminol luminescence. P55789. AID 485317;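 active = mean replicate inhibition above about 79%, with every replicate also reaching it, limit read from the data; inconclusive = only one of the two criteria met; inactive = mean below limit and not every replicate reaching it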
The depositor's hits bear a star; i = inactive; ? = inconclusive; nt = no result given.

SMILES	AI-2 QS mod	PREPL inh	CHT allo act	CHT block	ALR inh
CCCc1[nH][nH]c(=O)c1C(c1ccc(Br)cc1)C(C#N)C#N (stereo not given)	32	7	i	i	95*
CCCCc1ccc(NC(=S)N2CCN(c3ccccn3)CC2)cc1	-2	9	i	i	nt
CCN1CCCC1CNC(=O)CS(=O)(=O)Cc1nc(-c2ccccc2C)oc1C (stereo not given)	-9	41	i	i	-3
C=CCn1c(SCC(=O)Nc2nncs2)nnc1-c1ccco1	8	-5	i	i	nt
CCOC(=O)c1ccc(NC(=S)N(CCCN2CCCC(C)C2)Cc2ccco2)cc1 (stereo not given)	16	-4	i	i	-16
O=c1oc2c(O)c(O)cc3c(=O)oc4c(O)c(O)cc1c4c23	nt	54*	i	i	30
OCC1(Cc2ccc(F)cc2)CCCN(CCCC(F)(F)F)C1 (stereo not given)	22	-5	i	i	-2
O=C(CCC(=O)N/N=C/c1ccc(Br)s1)NCc1ccccc1	7	1	i	i	-2
Cc1ccccc1NC(=O)CC1SC(=O)N(c2ccccc2)C1=O (stereo not given)	2	7	i	i	97*
CCOC(=O)C1=C(O)/C(=C\c2cc(C)n(-c3ccccc3F)c2C)N=C1C	35	10	i	i	-6
O=C(c1cc2ccccc2o1)N1CCCCCC1	-7	-3	i	i	6
CCCCNC(=O)CC1N=C2c3ccccc3N=C(SCC(=O)Nc3ccccc3C)N2C1=O (stereo not given)	30	7	i	i	94*
O=C(CNC(=O)c1ccco1)Nc1ccc(N2CCCCCC2)cc1	nt	16	nt	nt	98*
CCc1sc(NS(C)(=O)=O)nc1-c1ccccc1	28	9	i	i	98*
Cc1noc(NS(=O)(=O)c2ccc(NC(=O)CSc3nc4c(cc3C#N)CCC4)cc2)c1C	4	-8	i	i	98*
CN(C)c1ccc(NC(=O)CN2CCc3ccccc3C2)cc1	nt	33	i	i	99*
CCCN1C(=O)CC(=O)N=C1SCC(=O)Nc1ccccc1F	nt	1	nt	nt	99*
O=C(NCCCN1CCOCC1)c1cc(-c2ccc(O)cc2)on1	29	-2	i	i	98*
COC(=O)c1[nH]c2ccc(C)cc2c1NC(=O)C1=COCCO1	16	6	i	i	47
Nc1c(S(=O)(=O)c2ccccc2)c2nc3ccccc3nc2n1C1CC1	1	0	i	i	99*
O=C(NNC(=S)NCCc1ccccc1)c1ccc(Br)s1	13	-4	i	i	25
CCOC(=O)c1[nH]c2ccccc2c1NC(=O)C(C)(C)C	-10	-1	i	i	nt
Cc1cccc(-c2nc(CSCC(=O)N3CCN(Cc4ccc5c(c4)OCO5)CC3)c(C)o2)c1	12	16	i	i	98*
O=C(CCl)Nc1ccc(N2CCCCCC2)cc1	-55	16	i	i	99*
COc1ccc(Br)cc1/C=C/C(=O)NC(=S)Nc1ccc(Cl)c(C(=O)O)c1	-2	-40	i	i	7
SMILES	AI-2 QS mod	PREPL inh	CHT allo act	CHT block	ALR inh
CC(=O)Nc1ccc(NC(=O)CSCc2ccccc2Cl)cc1	22	12	i	i	?
CCCc1cc(C(N)=O)c(NC(=O)c2ccoc2C)s1	40	11	i	i	98*
CCc1ccc(-c2cn(C3CCCCC3)c(=S)[nH]2)cc1	-1	19	i	i	97*
CC(C)c1ccc(NC(=O)Cn2nnc(C(=O)NCc3ccco3)c2N)cc1	3	-7	i	i	2
CN=c1scc(-c2ccccc2Br)n1/N=C/c1ccc[nH]1	-1	12	i	i	5
Cc1cccc(-c2cc3nc(C)c(C)c(NCCCn4ccnc4)n3n2)c1	19	37	i	i	-5
CC(C)c1cc(C(=O)N2CCCC(Nc3ccc(F)cc3)C2)n[nH]1 (stereo not given)	22	33	i	i	99*
CCOC(=O)c1c(CCl)nc2ccccc2c1-c1ccccc1	0	-5	i	i	96*
O=c1[nH]c(Cc2ccccn2)nc2scc(-c3ccc(Cl)cc3)c12	22	-24	i	i	-3
CCOc1ccc(-n2ccnc(SCC(=O)Nc3ccc(CC)cc3)c2=O)cc1	43	3	i	i	99*

Screening data from PubChem BioAssay.
